MK inhibit: S. pneumoniae MK inhibitors, primary screen, biochemical, PK/LDH-coupled NADH absorbance; mevalonate kinase [Streptococcus pneumoniae D39]; purified MK, PK/LDH-coupled NADH absorbance 340 nm; inhibition, % at 10 µM; 65,000 compounds, 0.48% hits;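 active = ranked among the strongest by inhibition in the single 10 µM screen, a fixed top-ranked set picked for dose follow-up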
Spn PMK inh: S. pneumoniae PMK inhibitors, primary screen, biochemical, mevalonate pathway, pilot trial included | 65,000 compounds, 0.49% hits | phosphomevalonate kinase (Streptococcus pneumoniae D39) | inhibition, % at 10 µM | purified PMK, PK/LDH-coupled NADH absorbance 340 nm;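 active = top-ranked compounds by inhibition in the single 10 µM screen, taking a fixed number of the strongest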;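 also: 0% = full reaction with DMSO carrier and 100% = background rate without enzyme reaction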
Spn DPM-DC inh: S. pneumoniae DPM-DC inhibitors, primary screen, biochemical, PK/LDH-coupled NADH fluorescence | 65,000 compounds, 0.49% hits | diphosphomevalonate decarboxylase (Streptococcus pneumoniae D39) | purified DPM-DC | calls only at 10 µM | AID 556, 2006;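 active = the 320 compounds with the highest percent inhibition in the single-dose primary screen, excluding strongly autofluorescent ones, cut at about 32% in these data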;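 also: kinetic rate of NADH fluorescence loss reporting ADP formed by the decarboxylase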
NADH coupling: inhibitors of PK/LDH coupling enzymes, profiling panel, artefact control, biochemical, MLSMR library; coupled PK/LDH NADH assays, four targets; IC50, µM (highest dose often 10 µM), without a hit: top-dose inhibition; 65,000 compounds, 0.02% hits;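 active = single-dose screening hits from any of four coupled enzyme assays that gave an IC50 when retested across doses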;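 also: the DPM-DC format reads NADH fluorescence rather than 340 nm absorbance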
Fluor 339 460: intrinsic fluorescence of library compounds, ex339/em460 – biochemical, MLSMR library, data from DPM-DC assay, artefact control, profiling panel | 65,000 compounds, 5.5% hits | compound autofluorescence, ex339/em460 nm, NADH buffer; stronger effect = higher value; 1 = no-compound wells, NADH background | fluorescence fold increase at 10 µM;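 active = at 10 µM, mean starting fluorescence two-fold or more over control wells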;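 also: signal is the first read of a kinetic run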
A340 absorber: compound light absorbance at 340 nm, profiling panel, artefact control, biochemical, MLSMR library, data from PS, PMK, MK assays. 65,000 tested, under 10 active. compound absorbance at 340 nm, fold over control. fold change at 10 µM;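 active = at 10 µM dose, initial 340 nm absorbance at least 2 fold that of control wells; inactive = change under 2 fold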;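 also: initial absorbance extrapolated from kinetic A340 decline of NADH oxidation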
* hit, by the source's call. Sampled rows, rich in hits. Any-hit rate of the full collection: about 6.3%.

Screening CCOC(=O)C1CCN(S(=O)(=O)c2cccc(-c3csc(C)n3)c2)CC1 returned MK inhibit 11, Spn PMK inh 11, Spn DPM-DC inh inactive, NADH coupling 4%, Fluor 339 460 1.1 and A340 absorber 0.98.
COC(=O)c1[nH]c2ccc(F)cc2c1NC(=O)CCN1CCN(Cc2ccc3c(c2)OCO3)CC1 was read as MK inhibit 7, Spn PMK inh 5, Spn DPM-DC inh inactive, NADH coupling 6%, Fluor 339 460 2* and A340 absorber 1.1.
Screening CCOCCCNC(=O)c1cc2c(-c3ccc(Cl)cc3)nn(C)c2s1 returned MK inhibit 8, Spn PMK inh 7, NADH coupling 8%, Fluor 339 460 2.1* and A340 absorber 1.1.
Screening CC1CCCCN1CCNC(=O)c1cc2c(-c3ccccc3F)nn(C)c2s1 (stereo not drawn) returned MK inhibit 1, Spn PMK inh 8, NADH coupling 5%, Fluor 339 460 2.1* and A340 absorber 1.1.
For CN(C)c1ccc(C=NCCC2(O)CCOC(C)(C)C2)cc1 (stereo not drawn) the results were MK inhibit 7, Spn PMK inh 5, Spn DPM-DC inh inactive, NADH coupling 4%, Fluor 339 460 1 and A340 absorber 1.1.
Screening CCc1cc2c(=O)c(-c3nc4ccccc4n3C)c(C)oc2c(CN2CCN(C)CC2)c1O returned MK inhibit 6, Spn PMK inh 5, Spn DPM-DC inh active, NADH coupling 17%, Fluor 339 460 3.5* and A340 absorber 1.1.
For COc1ccc(OC)c(-n2nnnc2SCC(=O)NCc2ccc3c(c2)OCO3)c1 the results were MK inhibit 0, Spn PMK inh 0, Spn DPM-DC inh inactive, NADH coupling 1%, Fluor 339 460 1.1 and A340 absorber 0.98.
For O=C(OCC(=O)N1CCN(C(=O)COC(=O)c2ccncc2)CC1)c1ccncc1 the results were MK inhibit 0, Spn PMK inh 5, Spn DPM-DC inh inactive, NADH coupling 2%, Fluor 339 460 1.2 and A340 absorber 1.
`CC(NC(=O)c1ccccc1O)c1ccccc1` (stereo not drawn) gave MK inhibit 5, Spn PMK inh 0, NADH coupling 3%, Fluor 339 460 2.2* and A340 absorber 1.1.
For Cc1ccc(C(=O)Nc2cnc3sc(C)nn3c2=O)cc1 the results were MK inhibit 7, Spn PMK inh 5, Spn DPM-DC inh inactive, NADH coupling 6%, Fluor 339 460 1.1 and A340 absorber 1.1.
For COc1cc(CN2CCC(C(=O)N3CCN(c4ccccc4F)CC3)CC2)cc(OC)c1OC the results were MK inhibit 39, Spn PMK inh 5, Spn DPM-DC inh inactive, NADH coupling 15%, Fluor 339 460 1.1 and A340 absorber 1.
`Cn1c(=O)c2c(nc(SCc3ccccn3)n2C)n(C)c1=O` gave MK inhibit 16, Spn PMK inh 4, Spn DPM-DC inh inactive, NADH coupling 7%, Fluor 339 460 1.1 and A340 absorber 1.
Screening CC1C2CC(CC1(C)C)N(C(=O)Nc1ccc3nccnc3c1)C2 (stereo not drawn) returned MK inhibit 3, Spn PMK inh 0, NADH coupling 2%, Fluor 339 460 2.2* and A340 absorber 1.1.
CCOC(=O)CSc1nnc(-c2cccnc2)n1Cc1ccccc1 was read as MK inhibit 9, Spn PMK inh 3, Spn DPM-DC inh inactive, NADH coupling 5%, Fluor 339 460 1 and A340 absorber 0.97.
`OCCCc1nc2n(n1)C(c1cccs1)C=C(c1ccccc1)N2` (stereo not drawn) gave MK inhibit 9, Spn PMK inh 9, NADH coupling 9%, Fluor 339 460 2.1* and A340 absorber 1.1.
For CC(C)Cn1cnc2c1c(=O)n(CC(=O)Nc1ccc3c(c1)OCO3)c(=O)n2Cc1ccccc1 the results were MK inhibit 3, Spn PMK inh 10, Spn DPM-DC inh inactive, NADH coupling 4%, Fluor 339 460 1 and A340 absorber 0.99.
For O=C(CCCn1c(=O)[nH]c2cc(Cl)ccc2c1=O)NCCCN1CCCC1=O the results were MK inhibit 2, Spn PMK inh 4, Spn DPM-DC inh inactive, NADH coupling 2%, Fluor 339 460 1 and A340 absorber 1.
For Cc1cc(C)c2c(n1)nn1c(NCCOCCO)cc(C)nc21 the results were MK inhibit 10, Spn PMK inh 7, NADH coupling 9%, Fluor 339 460 3.9* and A340 absorber 1.
Screening CN(C(=O)NC(=O)C1=C(N2CCOCC2)/C(=C/c2ccccc2)CC1)S(C)(=O)=O returned MK inhibit 7, Spn PMK inh 3, Spn DPM-DC inh inactive, NADH coupling 9%, Fluor 339 460 2.9* and A340 absorber 1.1.
COc1ccc(-c2c(C)oc3c(CN4CCCCC4C)c(O)ccc3c2=O)cc1OC (stereo not drawn) was read as MK inhibit 2, Spn PMK inh 7, NADH coupling 5%, Fluor 339 460 2.2* and A340 absorber 1.1.
For O=C1CCN2C=Nc3cccc4ccc1c2c34 the results were MK inhibit 0, Spn PMK inh 5, NADH coupling 3%, Fluor 339 460 3.2* and A340 absorber 1.1.
For CCN(CC)CC(=O)Nc1c(C)cc(C)cc1C the results were MK inhibit 8 and Fluor 339 460 1.1.
Oc1ccccc1-c1nnc(-c2ccc(C(F)(F)F)cc2)o1 was read as MK inhibit 0, Spn PMK inh 22, Spn DPM-DC inh inactive, NADH coupling 17%, Fluor 339 460 2.5* and A340 absorber 1.
`CCOC(=O)CSc1cc(=O)n(C)c2cc(Cl)ccc12` gave MK inhibit 13, Spn PMK inh 3, Spn DPM-DC inh active, NADH coupling 16%, Fluor 339 460 0.93 and A340 absorber 1.
Screening Cc1cccc(N(CC(=O)NC2CCCC2)C(=O)CCCC(=O)Nc2ccccn2)c1 returned MK inhibit 0, Spn PMK inh 17, Spn DPM-DC inh inactive, NADH coupling 6%, Fluor 339 460 1.1 and A340 absorber 0.99.
Cc1c(NC(=O)COc2ncnc3ccccc23)c(=O)n(-c2ccccc2)n1C was read as MK inhibit 0, Spn PMK inh 9, Spn DPM-DC inh inactive, NADH coupling 3%, Fluor 339 460 1.1 and A340 absorber 0.99.
